Laboratory results as given in PubChem BioAssay (Tox21).
“And” between values parts separate entries of the source, which are not always exact repeats. Equal entries are not always repeated. A structure can be active in one record and inactive in another. The source made the active and inactive calls. Entries that show only a call come without a potency. Unless noted, calls follow the shape of the dose curve; as a rule, active = well fitted curve in the direction sought with a large enough effect in the repeat runs; inconclusive = weak or mixed curves; inactive = no such curve, though single readings can be large; an effect the other way counts as inactive or inconclusive.

Key:
[1] = qHTS assay to identify small molecule antagonists of the thyroid receptor (TR) signaling pathway (AID 743065); also: nearly all actives have a fitted effect of over 55% in size; also: potency is read from the fitted curve at half-maximal effect
Outline: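 Antagonism measured as loss of luciferase signal in GH3 cells stably carrying a TRE-luciferase reporter, co-treated with compound and T3 (1 nM final) for 23.5 h at 37 C. Viability was read in the same well by CellTiter-Fluor.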

[2] = test system: thyroid hormone receptor (rat, GH3 cells); assay: qHTS assay to identify small molecule agonists of the thyroid receptor (TR) signaling pathway (AID 743066; calls by dose curve)
[3] = qHTS assay to identify small molecule antagonists of the estrogen receptor alpha (ER-alpha) signaling pathway - cell viability counter screen (AID 743074; calls by dose curve;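 also: HEK293 cells carrying ER-alpha-UAS-bla reporter stimulated with 17beta-estradiol; nearly all actives have a fitted effect of over 45% in size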; also: potency is read from the fitted curve at half-maximal effect)
[4] = qHTS assay to identify small molecule antagonists of the estrogen receptor alpha (ER-alpha) signaling pathway using the BG1 cell line - cell viability counter screen (AID 743081);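 also: compound given together with 17beta-estradiol as the ER stimulus; nearly all actives have a fitted effect of over 45% in size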; also: potency is read from the fitted curve at half-maximal effect
Aromatase (Homo sapiens) = Aromatase (Homo sapiens) (UniProt P11511); assay: qHTS assay to identify aromatase inhibitors (AID 743083); also: nearly all actives have a fitted effect of over 55% in size; also: potency is read from the fitted curve at half-maximal effect
[5] = qHTS assay to identify aromatase inhibitors - cell viability counter screen (AID 743084);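 also: cells stimulated with testosterone during compound exposure; nearly all actives have a fitted effect of over 55% in size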; also: potency is read from the fitted curve at half-maximal effect
[6] = biological target: Aryl hydrocarbon receptor (Homo sapiens) (UniProt P35869); assay: qHTS assay to identify small molecule that activate the aryl hydrocarbon receptor (AhR) signaling pathway (AID 743085); also: nearly all actives have a fitted effect of over 15% in size; also: potency is read from the fitted curve at half-maximal effect;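 as to activation: HG2L7.5c1 human HepG2 liver cells with stably integrated DRE-driven firefly reporter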
Outline: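 Luminescence (ONE-Glo) from a dioxin-responsive-element luciferase reporter in HG2L7.5c1 HepG2 cells after 24 hr compound exposure at 37C; viability measured by CellTiter-Fluor fluorescence beforehand.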

[7] = qHTS assay to identify small molecule that activate the aryl hydrocarbon receptor (AhR) signaling pathway - cell viability counter screen (AID 743086); also: nearly all actives have a fitted effect of over 45% in size; also: potency is read from the fitted curve at half-maximal effect
Outline: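 Cytotoxicity counter screen: CellTiter-Fluor signal (30 min, 37 C) in 4000 HepG2 cells/well carrying the DRE-luciferase reporter, following 24 h compound exposure at 37 C.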

[8] = qHTS assay to identify small molecule antagonists of the peroxisome proliferator-activated receptor gamma (PPARg) signaling pathway - cell viability counter screen (AID 743194); also: nearly all actives have a fitted effect of over 55% in size; also: potency is read from the fitted curve at half-maximal effect
Outline: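 Viability was measured as CellTiter-Glo luminescence in GeneBLAzer PPARg UAS-bla HEK293H cells. These cells had been exposed 17 h at 37 C to compounds together with rosiglitazone at 50 nM final, with the beta-lactamase readout taken in the same wells.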

[9] = qHTS assay for small molecule activators of the heat shock response signaling pathway - cell viability counter screen (AID 743209); also: nearly all actives have a fitted effect of over 50% in size; also: potency is read from the fitted curve at half-maximal effect
Outline: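 Luminescence from CellTiter-Glo, added after the beta-lactamase FRET read, gave the viability signal. Cells were HSE-bla HeLa treated with DMSO-dissolved compounds for 5 h at 37 C following overnight plating.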

[10] = qHTS assay to identify small molecule agonists of the peroxisome proliferator-activated receptor delta (PPARd) signaling pathway - cell viability counter screen (AID 743211); also: nearly all actives have a fitted effect of over 55% in size; also: potency is read from the fitted curve at half-maximal effect
Outline: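 Viability was measured as CellTiter-Glo luminescence (30 min, room temperature) in the same wells as the beta-lactamase readout. GeneBLAzer PPARd UAS-bla HEK293H cells received compound after 5 h plating and were incubated 17 h at 37 C.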

[11] = biological target: Estrogen receptor (Homo sapiens) (UniProt P03372); assay: qHTS assay to identify small molecule agonists of the estrogen receptor alpha (ER-alpha) signaling pathway (AID 743075; calls by dose curve; also: potency is read from the fitted curve at half-maximal effect)
[12] = biological target: Estrogen receptor (Homo sapiens) (UniProt P03372); assay: qHTS assay to identify small molecule agonists of the estrogen receptor alpha (ER-alpha) signaling pathway using the BG1 cell line (AID 743079); conditions: BG1Luc4E2 cells, ERE-luciferase agonist, 22 h; activation: at 70.3 µM (top of the series); also: nearly all actives have a fitted effect of over 20% in size; also: potency is read from the fitted curve at half-maximal effect
[13] = qHTS assay to identify small molecule antagonists of the estrogen receptor alpha (ER-alpha) signaling pathway using the BG1 cell line (AID 743080; calls by dose curve;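 also: BG1 cells stimulated with 17beta-estradiol alongside compound; nearly all actives have a fitted effect of over 25% in size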; also: potency is read from the fitted curve at half-maximal effect); conditions: BG1Luc4E2 ERE-luciferase antagonist mode, luminescence; activity change, negative = inhibition: at 70.3 µM (top of the series)
Outline: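 BG1-Luc-4E2 cells (endogenous full-length ER-alpha, 4xERE luciferase) hormone-starved 5 days in charcoal-stripped FBS, plated 4,000/well for 24 h, then compound plus 17beta-estradiol for 21.5 h at 37 C; ONE-Glo luminescence read.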

[14] = biological target: Peroxisome proliferator-activated receptor gamma (Homo sapiens) (UniProt P37231); assay: qHTS assay to identify small molecule agonists of the peroxisome proliferator-activated receptor gamma (PPARg) signaling pathway (AID 743094; active = well fitted activation curve with a large enough effect in the signal ratio in the repeat runs, not every such curve was filed as active; inconclusive = weak or mixed curves, or effect the other way; inactive = no such curve, though single readings can be large or run the other way; the % refers to the signal ratio)
Outline: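 Beta-lactamase FRET fluorescence was the read-out after a 1 h room-temperature substrate step, following 17 h compound treatment at 37C of HEK293H cells expressing a UAS-driven bla reporter responsive to PPARg.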

[15] = biological target: Peroxisome proliferator-activated receptor gamma (Homo sapiens) (UniProt P37231); assay: qHTS assay to identify small molecule antagonists of the peroxisome proliferator-activated receptor gamma (PPARg) signaling pathway (AID 743191; calls by dose curve; also: nearly all actives have a fitted effect of over 30% in size; also: potency is read from the fitted curve at half-maximal effect)
Outline: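 Beta-lactamase reporter under UAS control in HEK293H PPARg-bla cells; compound treatment 17 h at 37C. Read-out: fluorescence intensity after 1 h room-temperature incubation with LiveBLAzer B/G FRET substrate.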

[16] = qHTS assay for small molecule agonists of the antioxidant response element (ARE) signaling pathway (AID 743202; active = well fitted activation curve with a large enough effect in the signal ratio in the repeat runs, not every such curve was filed as active; inconclusive = weak or mixed curves, or effect the other way; inactive = no such curve, though single readings can be large or run the other way; the % refers to the signal ratio; also: potency is read from the fitted curve at half-maximal effect)
Outline: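 An ARE-responsive beta-lactamase gene stably integrated in HepG2 cells serves as reporter. After 5 h plating and 16 h compound incubation at 37 C, fluorescence of the B/G FRET substrate was measured.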

[17] = qHTS assay for small molecule agonists of the antioxidant response element (ARE) signaling pathway - cell viability counter screen (AID 743203; calls by dose curve; also: nearly all actives have a fitted effect of over 55% in size; also: potency is read from the fitted curve at half-maximal effect)
Outline: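 HepG2 cells carrying ARE-driven beta-lactamase; 2,000 cells/well; 5 hrs plating; compound pinned from DMSO; 16 hrs 37C/5% CO2; CellTiter-Glo added; 30 min RT; luminescence.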

[18] = qHTS assay for small molecule activators of the heat shock response signaling pathway (AID 743210; active = well fitted activation curve with a large enough effect in the signal ratio in the repeat runs, with a control signal flat, not every such curve was filed as active; inconclusive = weak or mixed curves; the % refers to the signal ratio;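 also: HeLa cells with beta-lactamase reporter driven by heat shock elements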)
Outline: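 In HSE-bla HeLa cells, 5 h compound incubation (37 C) precedes addition of LiveBLAzer B/G substrate; after 2.5 h at room temperature, fluorescence intensity indicates reporter induction.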

[19] = biological target: Estrogen receptor (Homo sapiens) (UniProt P03372); assay: qHTS assay to identify small molecule antagonists of the estrogen receptor alpha (ER-alpha) signaling pathway (AID 743069; active = well fitted curve in the direction sought with a large enough effect in the signal ratio in the repeat runs, not every such curve was filed as active; inconclusive = weak or mixed curves, or effect the other way; inactive = no such curve, though single readings can be large or run the other way; the % refers to the signal ratio; also: potency is read from the fitted curve at half-maximal effect)
Outline: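 Compound effects are measured against 17beta-estradiol stimulation in HEK293 cells with a UAS-controlled beta-lactamase reporter for ER-alpha. Exposure lasts 18 hr at 37C; LiveBLAzer B/G FRET substrate follows for 2 hr at room temperature.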

Chain of Aryl hydrocarbon receptor (Homo sapiens) (P35869 whole entry, looked up): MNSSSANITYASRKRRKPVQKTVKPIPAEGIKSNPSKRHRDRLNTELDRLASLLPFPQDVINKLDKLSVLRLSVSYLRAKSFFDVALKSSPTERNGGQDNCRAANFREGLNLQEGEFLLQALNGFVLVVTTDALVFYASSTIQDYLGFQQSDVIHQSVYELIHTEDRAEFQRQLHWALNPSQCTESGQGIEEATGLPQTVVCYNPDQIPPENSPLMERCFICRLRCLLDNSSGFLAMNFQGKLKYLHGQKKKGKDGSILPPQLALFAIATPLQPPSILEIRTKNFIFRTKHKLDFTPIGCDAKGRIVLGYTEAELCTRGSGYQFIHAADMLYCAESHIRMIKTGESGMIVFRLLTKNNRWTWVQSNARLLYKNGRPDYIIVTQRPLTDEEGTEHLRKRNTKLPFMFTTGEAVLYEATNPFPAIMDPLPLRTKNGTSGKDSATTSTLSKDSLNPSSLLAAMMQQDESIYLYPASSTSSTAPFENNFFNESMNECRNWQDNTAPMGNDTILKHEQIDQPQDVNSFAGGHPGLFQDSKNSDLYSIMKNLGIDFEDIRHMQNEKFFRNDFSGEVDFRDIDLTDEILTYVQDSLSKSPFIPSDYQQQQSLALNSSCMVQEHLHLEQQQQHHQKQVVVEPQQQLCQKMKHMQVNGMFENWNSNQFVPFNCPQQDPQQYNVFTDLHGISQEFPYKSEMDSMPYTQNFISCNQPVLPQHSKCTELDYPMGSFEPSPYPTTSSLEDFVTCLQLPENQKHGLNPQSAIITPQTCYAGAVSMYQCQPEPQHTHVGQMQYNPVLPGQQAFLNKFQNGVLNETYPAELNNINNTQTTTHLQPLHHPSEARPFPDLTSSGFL
Chain of Estrogen receptor (Homo sapiens) (P03372 whole entry, looked up): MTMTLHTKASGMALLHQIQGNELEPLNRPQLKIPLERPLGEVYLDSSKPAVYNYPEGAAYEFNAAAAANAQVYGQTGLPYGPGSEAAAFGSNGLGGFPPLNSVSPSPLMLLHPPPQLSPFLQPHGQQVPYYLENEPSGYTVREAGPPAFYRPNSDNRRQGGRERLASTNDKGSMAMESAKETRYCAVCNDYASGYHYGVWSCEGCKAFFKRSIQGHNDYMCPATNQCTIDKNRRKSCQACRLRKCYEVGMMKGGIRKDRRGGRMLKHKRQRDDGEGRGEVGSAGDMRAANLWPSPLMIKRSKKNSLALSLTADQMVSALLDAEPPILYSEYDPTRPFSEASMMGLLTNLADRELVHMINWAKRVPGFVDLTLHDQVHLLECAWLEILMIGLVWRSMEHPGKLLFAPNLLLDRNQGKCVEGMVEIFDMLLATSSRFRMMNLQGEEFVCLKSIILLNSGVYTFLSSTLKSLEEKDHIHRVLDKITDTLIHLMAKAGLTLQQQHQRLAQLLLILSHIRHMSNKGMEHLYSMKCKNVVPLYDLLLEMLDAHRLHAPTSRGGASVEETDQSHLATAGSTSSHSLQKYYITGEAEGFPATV
Chain of Aromatase (Homo sapiens) (P11511 whole entry, looked up): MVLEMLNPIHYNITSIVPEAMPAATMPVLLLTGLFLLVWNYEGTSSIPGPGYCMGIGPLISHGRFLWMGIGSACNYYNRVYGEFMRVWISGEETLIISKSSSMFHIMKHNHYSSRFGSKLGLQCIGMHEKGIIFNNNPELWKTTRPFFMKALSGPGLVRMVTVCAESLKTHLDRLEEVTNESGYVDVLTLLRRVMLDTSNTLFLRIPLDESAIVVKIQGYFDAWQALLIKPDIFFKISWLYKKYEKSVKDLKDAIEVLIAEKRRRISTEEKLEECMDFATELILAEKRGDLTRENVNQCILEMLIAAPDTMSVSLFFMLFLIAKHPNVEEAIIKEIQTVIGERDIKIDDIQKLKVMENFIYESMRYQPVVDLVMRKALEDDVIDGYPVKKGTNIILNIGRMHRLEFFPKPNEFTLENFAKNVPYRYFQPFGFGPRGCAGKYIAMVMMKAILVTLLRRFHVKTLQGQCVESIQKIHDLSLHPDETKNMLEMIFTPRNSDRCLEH
Chain of Peroxisome proliferator-activated receptor gamma (Homo sapiens) (P37231 whole entry, looked up): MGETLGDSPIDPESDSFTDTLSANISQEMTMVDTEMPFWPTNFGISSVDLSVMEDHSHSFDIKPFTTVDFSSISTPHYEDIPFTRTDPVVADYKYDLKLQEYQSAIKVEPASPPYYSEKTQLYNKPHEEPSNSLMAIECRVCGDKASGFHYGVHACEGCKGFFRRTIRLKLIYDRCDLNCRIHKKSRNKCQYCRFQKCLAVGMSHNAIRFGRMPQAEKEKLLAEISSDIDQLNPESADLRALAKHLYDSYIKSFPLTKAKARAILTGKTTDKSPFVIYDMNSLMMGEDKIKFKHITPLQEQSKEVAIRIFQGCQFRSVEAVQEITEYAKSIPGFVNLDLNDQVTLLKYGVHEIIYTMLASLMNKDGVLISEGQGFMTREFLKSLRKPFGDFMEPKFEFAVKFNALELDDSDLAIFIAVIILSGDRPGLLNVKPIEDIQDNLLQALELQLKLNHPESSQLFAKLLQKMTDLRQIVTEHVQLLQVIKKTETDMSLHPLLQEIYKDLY

Structure (SMILES) | Potency [1] | Potency [2] | Potency [3] | Potency [4] | Potency (Aromatase (Homo sapiens)) | Potency [5] | Potency [6] | Potency [7] | Potency [8] | Potency [9] | Potency [10] | Potency [11] | Potency [12] | Potency [13] | Potency [14] | Potency [15] | Potency [16] | Potency [17] | Potency [18] | Potency [19]
CC(=O)Nc1ccc(O)cc1 | inactive | inactive | inactive | inactive | inactive | inactive | inactive | inactive | inactive | inactive | inactive | – | – | – | – | – | – | – | – | –
C1CC(COCC2CO2)CCC1COCC1CO1 (configuration not stated) | 61.1 µM (active) | inactive | inactive | inactive | – | – | inactive | inactive | inactive | – | inactive | inactive | inactive | inactive | inactive | inactive | 54.5 µM (active) | inactive | inactive | –
Cc1cccc(Br)c1 | inactive | inactive | inactive | inactive | inactive | inactive | inactive | inactive | inactive | inactive | inactive | – | – | – | – | inactive | inactive | inactive | inactive | –
Cc1c(C(=O)O)cccc1[N+](=O)[O-] | inactive | inactive | inactive | inactive | inactive | inactive | inactive | inactive | inactive | inactive | inactive | – | – | – | inactive | inactive | inactive | inactive | – | –
CC1=C(/C=C/C(C)=C/C=C/C(C)=C/C(=O)Nc2ccc(O)cc2)C(C)(C)CCC1 | 5.96 µM (active) and 7.89 µM (active) | inactive | – | 16.8 µM (active) and 62.7 µM (active) | 13.3 µM (active) and 28 µM (active) | 26.6 µM (active) and 28 µM (active) | inactive | 28 µM (active) | inactive | 20 µM (active) and 33.5 µM (active) | 3.56 µM (active) and 4.73 µM (active) | inactive | – | – | – | 71 µM (active) | – | 44.4 µM (active) | – | 6.01 µM [inhibitor] (active)
CCCCCCCCCCCCOC(=O)c1cc(O)c(O)c(O)c1 | 2.72 µM (active) and 1.93 µM (active) | inactive | 49 µM (active) | – | 30.5 µM (active) and 27.3 µM (active) | 30.5 µM (active) and 61.1 µM (active) | inactive | inactive | 43.6 µM (active) | 13.7 µM (active) and 49 µM (active) | 34.5 µM (active) and 43.6 µM (active) | – | – | – | – | – | – | 68.3 µM (active) and 61.1 µM (active) | – | 19.4 µM [inconclusive] (active)
CCCCCCCCCCCCCOP(=O)(O)O | inactive | inactive | inactive | inactive | – | inactive | inactive | inactive | 43.6 µM (active) | 34.7 µM (active) | – | inactive | inactive | inactive | – | – | – | 43.3 µM (active) | – | –
c1ccc(Nc2cccc3ccccc23)cc1 | 69.5 µM (active) | inactive | inactive | inactive | 43.8 µM (active) and 61.1 µM (active) | 39.1 µM (active) | 49.2 µM (active) and 54.5 µM (active) | inactive | inactive | inactive | inactive | 44.2 µM [inconclusive] (active) and 17.4 µM [activator] (active) | 13.9 µM (active) and 9.69 µM (active) | inactive | inactive | 49.6 µM (active) and inactive | inactive | inactive | inactive | –
CCCCCCCC/C=C\CCCCCCCC(=O)OCCOC(=O)CCCCCCC/C=C\CCCCCCCC | inactive | inactive | inactive | inactive | inactive | inactive | inactive | inactive | inactive | inactive | inactive | inactive | 71.2 µM (active) | inactive | inactive | – | inactive | inactive | inactive | –
CCCCCCCCCCCCN(CCO)CCO | 15.3 µM (active) | inactive | 48.8 µM (active) | – | 30.5 µM (active) | 48.4 µM (active) | inactive | – | 54.7 µM (active) | 54.7 µM (active) | 38.7 µM (active) | inactive | – | 68.3 µM (active) | – | – | – | 54.3 µM (active) | – | –
C/C=C/C(=O)Oc1c(CCCCCC(C)C)cc([N+](=O)[O-])cc1[N+](=O)[O-] | 3.86 µM (active) | inactive | – | – | 15.4 µM (active) | 21.7 µM (active) | – | – | 6.16 µM (active) | 24.5 µM (active) | – | – | – | – | – | – | – | 8.63 µM (active) | – | 4.9 µM [inconclusive] (active)
CCN=C1C=CC(=C(c2ccc(N(CC)CC)cc2)c2ccc(N(CC)CC)cc2)c2ccccc21 | 0.121 µM (active) | inactive | 19.4 µM (active) | 30.5 µM (active) | 0.216 µM (active) | 9.63 µM (active) | inactive | 24.2 µM (active) | 0.154 µM (active) | 21.7 µM (active) | 3.87 µM (active) | – | – | 0.136 µM (active) | – | – | – | 5.42 µM (active) | – | 38.7 µM [cytotoxic] (active)
O=C(O)CC(=O)O | inactive | inactive | inactive | inactive | inactive | inactive | inactive | inactive | inactive | inactive | inactive | – | – | – | inactive | inactive | – | inactive | inactive | –
Cc1ccc(N)cc1O | inactive | inactive | – | inactive | – | – | 15.7 µM (active) | 61.1 µM (active) | inactive | – | – | inactive | inactive | inactive | – | 49 µM (active) | – | inactive | inactive | inactive
CNC(=S)NN | 61.1 µM (active) | inactive | inactive | inactive | 61.1 µM (active) | – | inactive | 19.3 µM (active) | inactive | 24.5 µM (active) | 12.3 µM (active) | inactive | – | – | – | inactive | – | – | – | –
CCCCCCCCCCCC(=O)N(CC)CC | inactive | inactive | inactive | inactive | inactive | inactive | inactive | inactive | inactive | inactive | inactive | – | – | – | inactive | – | inactive | inactive | inactive | –
CC1(C)C(=O)N(Br)C(=O)N1Br | inactive | inactive | inactive | inactive | inactive | inactive | inactive | – | inactive | inactive | inactive | – | – | – | inactive | inactive | inactive | inactive | inactive | –
